Experimental data reported in PubChem BioAssay (NCI).
The panel holds about 83,000 compounds, 20% with a hit somewhere; the sample as a whole holds those more often.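 Compound tested at a single concentration for 48 hours in 96-well plates; a percent growth value below 10 was scored as active.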 A number with no mark means an inactive call. Active and inactive are the calls of the source.

Columns and labels:
Assay in all cases: NCI-60 one-dose screen, 48 h (100 = growth as untreated, 0 = no growth, -100 = all killed)
Settings in all cases: 10 µM unless noted
NCI-H23 lung = tested on: NCI-H23 lung
NCI-H226 lung = tested on: NCI-H226 lung
NCI-H322M lung = tested on: NCI-H322M lung
HOP-62 NSCLC = tested on: HOP-62 NSCLC
NCI-H460 lung = tested on: NCI-H460 lung
HOP-92 NSCLC = tested on: HOP-92 NSCLC
NCI-H522 lung = tested on: NCI-H522 lung
A549/ATCC NSCLC = tested on: A549/ATCC NSCLC
786-0 renal = tested on: 786-0 renal
COLO 205 colon = tested on: COLO 205 colon
DU-145 prostate = tested on: DU-145 prostate
K-562 leukemia = tested on: K-562 leukemia
MALME-3M melanoma = tested on: MALME-3M melanoma
MDA-MB-231 breast = tested on: MDA-MB-231 breast
RXF 393 renal = tested on: RXF 393 renal
SF-268 CNS = tested on: SF-268 CNS
SF-295 CNS = tested on: SF-295 CNS
SF-539 CNS = tested on: SF-539 CNS
UACC-257 melanoma = tested on: UACC-257 melanoma
M14 melanoma = tested on: M14 melanoma

Compound | growth (NCI-H23 lung) | growth (NCI-H226 lung) [%] | growth (NCI-H322M lung) [%] | growth (HOP-62 NSCLC) [%] | growth (NCI-H460 lung) | growth (HOP-92 NSCLC) | growth (NCI-H522 lung) | growth (A549/ATCC NSCLC) | growth (786-0 renal) | growth (COLO 205 colon) | growth (DU-145 prostate) [%] | growth (K-562 leukemia) | growth (MALME-3M melanoma) | growth (MDA-MB-231 breast) | growth (RXF 393 renal) | growth (SF-268 CNS) [%] | growth (SF-295 CNS) | growth (SF-539 CNS) | growth (UACC-257 melanoma) [%] | growth (M14 melanoma)
COc1ccc(/C=C2\CN(C(=O)CCN3CCC(=NO)CC3)C/C(=C\c3ccc(OC)cc3)C2=O)cc1 | -4.73% (active) | 70 | 17.8 | 44.8 | -34.5% (active) | 89% | -29.7% (active) | 36.5% | -10.3% (active) | -23.7% (active) | 22.6 | 4.21% (active) | -40.9% (active) | -57.9% (active) | -81.2% (active) | 13.3 | 8.38% (active) | -25.5% (active) | 22.9 | 7.58% (active)
CSc1nc2sc3c(c2c(=O)n1-c1ccc(C(C)C)cc1)CCC(=O)C3 | -1.79% (active) | 65.6 | 31.6 | 15.2 | 1.54% (active) | -18.2% (active) | -75.3% (active) | 67.9% | 18.7% | -67.7% (active) | 40.5 | 2.37% (active) | 2.52% (active) | -17.1% (active) | -2.94% (active) | 18.9 | 4.21% (active) | -22.1% (active) | 84.7 | 10.1%
CNc1cc2nc3cc(NC)c(C)cc3cc2cc1C | 13.3% | 26.4 | 12.5 | 10.7 | -85.8% (active) | 11.7% | -2.17% (active) | -4.57% (active) | 12.9% | -39.1% (active) | 18.5 | 21.1% | 41.3% | 28.7% | 11.9% | 11.3 | 10% | 10.4% | 29.2 | 24.8%
Cc1ccc2c(c1)O/C(=C\c1cccc(OCC(=O)c3ccccc3)c1)C2=O | 97.4% | 93.6 | 116 | 90.3 | 107% | 75.2% | 70.3% | 81.6% | 91.1% | 101% | 103 | 93.4% | 94.7% | 79% | 80% | 103 | 89.4% | 105% | 93.6 | 98.9%
O=C1O[C@H]([C@H](O)CO)C(O)=C1O | 97.7% | 103 | 104 | 107 | 104% | 109% | 88.4% | 104% | 103% | 107% | 100 | 107% | 119% | 97.1% | 100% | 117 | 110% | 108% | 103 | 106%
CCCCCCCCCCNC(=O)CCl | 47.5% | 85.7 | 92.8 | 81.3 | 92.9% | 36.2% | 50.4% | 93.6% | 82.3% | 116% | 91.1 | 85.3% | 87.9% | 90.4% | 75.3% | 82.2 | 102% | 84.1% | 84.3 | 83.9%
CSc1ncnc2c1ncn2C1CCCO1 (stereo not given) | 96.1% | 90.1 | 90.9 | 99.7 | 105% | 141% | 121% | 106% | 104% | 119% | 127 | 91.2% | 93.6% | 110% | 131% | 115 | 104% | 103% | 124 | 109%
Cc1cc(-c2nc3ccccc3s2)ccc1NC(=O)COc1ccc(Cl)cc1 | 79.7% | 70.6 | 106 | 89.8 | 92.8% | 83.5% | 87.8% | 109% | 93.4% | 110% | 130 | 93.7% | 106% | 96.9% | 139% | 109 | 120% | 105% | 120 | 100%
CC(=O)OC1Oc2cc(C)c(C)cc2-c2oc(=O)c(-c3cc4ccc(N(C)C)cc4oc3=O)cc21 (stereo not given) | 46.9% | 59.2 | 78.9 | 82 | 65.4% | 77.8% | 60.5% | 70.5% | 74.1% | 96.4% | 85.8 | 11.4% | 68.1% | 75.8% | 45.9% | 84.8 | 54.9% | 81.4% | 73.4 | 86.7%
C/C(Cc1ccc(Cl)cc1)=C(\c1ccc(OCCN2CCCCCC2)cc1)c1ccc(OC(=O)C2CCCCC2)cc1 | 74.8% | 79.2 | 70.5 | 81.5 | 34.7% | 29.1% | 64.8% | 66.5% | 70% | -21.8% (active) | 70.4 | 11.4% | 85.7% | 85.4% | 56.2% | 57 | 89.8% | 74.2% | 91 | 12.7%
Cc1ccc2c(c1)n([O-])c1cc(Cl)ccc1[n+]2=O | 97% | 104 | 115 | 103 | 114% | 81.9% | 89.2% | 98.9% | 91.3% | 108% | 101 | 78.8% | 97.8% | 80.9% | 107% | 108 | 109% | 107% | 97.1 | 99%
O=C(O)c1cn(C2CC2)c2cc(N3CCN(Cc4nc5c(cnn5-c5ccc([N+](=O)[O-])cc5)c(=O)[nH]4)CC3)c(F)cc2c1=O | 101% | 94.8 | 99.1 | 103 | 105% | 112% | 95% | 102% | 98.9% | 112% | 110 | 92.6% | 98.1% | 92.4% | 107% | 96.4 | 105% | 97.8% | 106 | 102%
O=C(/C=C/c1ccc(Cl)cc1)c1ccc(O)c(CN2CCN(c3cc4c(cc3F)c(=O)c(C(=O)O)cn4C3CC3)CC2)c1 | 51.7% | 67.3 | 72.8 | 49.8 | 70.7% | 40.8% | 45.2% | 50% | 55.1% | 136% | 63.5 | 50.7% | 59.8% | 77.2% | 45.4% | 42 | 45% | 53.5% | 90.2 | 52.6%
COc1ccccc1/C=C(/C(=O)c1ccccc1)c1ccccc1 | 95.4% | 107 | 115 | 114 | 93.6% | 75.7% | 106% | 97.4% | 103% | 122% | 110 | 86.6% | 135% | 98.6% | 105% | 97.8 | 104% | 106% | 93.4 | 101%
CC(C)n1cc2c(N)ncnc2n1 | 103% | 94.5 | 86.6 | 96.4 | 107% | 144% | 99.3% | 102% | 100% | 118% | 128 | 98.5% | 86.3% | 109% | 115% | 106 | 102% | 105% | 121 | 107%
